This note sets out measurements from PubChem BioAssay (EPA / NIEHS).

Molecules are shown by their SMILES. Results filed as inconclusive are left out. The source made the active and inactive calls. Rule for the calls: active = hit-call score of the fitted dose curve at least 0.9, where 1 is the maximum; inconclusive = response in the unintended direction; inactive = score below 0.9.

Sequence of Cytochrome P450 3A4 (Homo sapiens) (P08684 whole entry, looked up): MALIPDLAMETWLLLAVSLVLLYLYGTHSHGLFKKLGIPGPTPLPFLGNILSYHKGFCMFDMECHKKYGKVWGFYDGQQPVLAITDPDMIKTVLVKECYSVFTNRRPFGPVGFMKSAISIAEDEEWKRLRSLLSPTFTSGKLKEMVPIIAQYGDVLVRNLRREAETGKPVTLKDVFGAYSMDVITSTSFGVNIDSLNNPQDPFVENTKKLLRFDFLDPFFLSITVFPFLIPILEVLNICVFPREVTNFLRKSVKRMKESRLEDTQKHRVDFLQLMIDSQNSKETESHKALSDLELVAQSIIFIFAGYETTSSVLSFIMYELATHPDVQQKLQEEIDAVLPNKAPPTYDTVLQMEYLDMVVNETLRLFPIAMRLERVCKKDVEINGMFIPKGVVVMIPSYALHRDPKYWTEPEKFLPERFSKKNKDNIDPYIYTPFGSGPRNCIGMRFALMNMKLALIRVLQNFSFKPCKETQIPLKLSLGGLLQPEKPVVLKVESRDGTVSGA

Read-out in the experiment: Cytochrome P450 3A4 (Homo sapiens) (UniProt P08684)
Kind of experiment: CLD_CYP3A4_48hr: CellzDirect (CLD) Gene Expression Assay for xenobiotic metabolism (CYP3A4) at 48 hours (AID 2283698). The procedure: CLD_48hr is a cell-based, multiplexed-readout assay that uses hepatocyte, a human liver primary cell, with measurements taken at 48 hours after chemical dosing in a 96-well plate.CLD_CYP3A4_48hr is one of 16 assay component(s) measured or calculated from the CLD_48hr assay. It is designed to make measurements of mRNA induction, a form of inducible reporter, as detected with chemiluminescence signals by Quantitative Nuclease Protection Assay (qNPA) technology.Data from the assay component CLD_CYP3A4_48hr was analyzed at the endpoint, CLD_CYP3A4_48hr, in the positive analysis fitting direction relative to DMSO as the negative control and baseline of activity. Using a type of inducible reporter, gain-of-signal activity can be used to understand changes in the reporter gene as they relate to the gene CYP3A4. Furthermore, this assay endpoint can be referred to as a primary readout. To generalize the intended target to other relatable targets, this assay endpoint is annotated to the cyp intended target family, where subfamily is xenobiotic metabolism.
Human hepatocyte cultures were treated daily for two consecutive days with fresh dosing solutions containing appropriate concentrations of the 320 ToxCast chemicals (chemical identities were blinded to CellzDirect and other ToxCast collaborators), vehicle control (0.2% DMSO), and positive control inducers as summarized in Table 1. Due to the large number of treatment groups and chemicals examined, the ToxCast chemicals were divided into two groups (spanning two independent cultures of hepatocytes from separate donor preparations (Hu778: ToxCast plates 1 and 2; Hu776: ToxCast plates 3 and 4). Each preparation of human hepatocyte cultures was treated with respective vehicle control, medium only control, set of six positive controls/reference chemicals for the five hepatic receptor pathways, and a subset of eight of the ToxCast chemicals (indoxacarb, pyrithiobac-sodium, norflurazon, cyhalofop-butyl, methomyl, thiram, acetochlor, and propiconazole). These replicate data, coupled with internal replicates designed within the blinded ToxCast chemical library, provided additional data to evaluate interindividual differences between hepatocyte preparations and their potential impact on chemical profiles.Cell morphology and integrity were evaluated using phase-contrast microscopy as an indicator of hepatocyte cell health (Tyson & Green, 1987). Cultures for each treatment group (i.e., media, vehicle [0.2% DMSO], positive control inducers [multiple concentrations], and the ToxCast chemicals [multiple concentrations]) were observed and cell morphology was assessed relative to vehicle control cultures at each harvest time point (0, 6, 24, or 48 h). […] Images were evaluated at the conclusion of the study to assess changes in cell integrity and account for the effects of chemical exposure on uncharacteristic changes in concentration-dependent gene expression profiles. The results from these determinations of apparent cytotoxicity were annotated (yes/no) alongside the corresponding qNPA data for reference.At the conclusion of each treatment period, hepatocyte cultures (96-well) were washed with 1 volume of HBSS, lysed by addition of 25 ul ArrayPlate lysis buffer (HTG, Tucson, AZ), and 70 ul/well of Denaturation Oil, denatured by incubation at 95C for 10 min, and frozen at approximately -70C until analysis by nuclease protection assay (qNPA) (Roberts et al., 2007). For qNPA analysis, cell lysates were thawed at 50C for approximately 30 min, qNPA probes were added, and samples were incubated at 95C for 10 min to begin the detection process by denaturing the target RNA, dissociating the duplexes and secondary structure hybridization. At the conclusion of the hybridization period, S1 nuclease reagent was added to each sample to digest all nonprotected nucleotides at 50C for 60-90 min. […]
As to `CN(C)C(=O)Nc1ccc(Cl)c(Cl)c1`, the compound was called inactive. Broadly, the AC50 is the concentration at which the activity in the assay is half-maximal. For `CCN(Cc1c(F)cccc1Cl)c1c([N+](=O)[O-])cc(C(F)(F)F)cc1[N+](=O)[O-]`, the AC50 is 1.9 µM (active). With `OB(O)O`, the call was inactive.

Regarding `Cc1nn(C)c(Oc2ccccc2)c1C=NOCc1ccc(C(=O)OC(C)(C)C)cc1`, the compound was classed as inactive.

With `COCCO`, the compound was classed as inactive. The same measure, in the same setting: next, `CCCN(CCC)C(=O)SCC`: “inactive”. In the case of `CCCCC(CC)CN1C(=O)C2C3C=CC(C3)C2C1=O` (stereo not given), the AC50 was 20 µM (active). As to `S=C([S-])NCCNC(=S)[S-].[Mn+2]`, the result was inactive.

Turning to `CCOC(=O)[C@H](C)Oc1ccc(Oc2nc3ccc(Cl)cc3o2)cc1`, the compound was classed as inactive. Same read-out and setting: next, `CC1(C)C(C=C(Cl)Cl)C1C(=O)OCc1cccc(Oc2ccccc2)c1` (stereo not given): “inactive”. Same read-out and setting: with `CCCCCOC(=O)COc1cc(N2C(=O)C3=C(CCCC3)C2=O)c(F)cc1Cl` the entry was “inactive”.

With `c1ccc(Nc2ccccc2)cc1`, the compound was called inactive. `Oc1ccc(C(c2ccc(O)cc2)C(Cl)(Cl)Cl)cc1`: the compound was called inactive. Still for that read-out and setting: with `CCCCOC(=O)C(C)Oc1ccc(Oc2ccc(C(F)(F)F)cn2)cc1` (stereo not given) the entry was “inactive”.

Take `CCCN(CCC)c1c([N+](=O)[O-])cc(C(F)(F)F)c(N)c1[N+](=O)[O-]`: the concentration at half-maximal activity (AC50) was 7.62 µM (active).

`CC(C)(C)[C@@H](O)[C@@H](Cc1ccc(Cl)cc1)n1cncn1`: the AC50 is 2.15 µM (active).

As to `CCOC(=O)C(C)Oc1ccc(Oc2cnc3cc(Cl)ccc3n2)cc1` (stereo not given), the compound was called inactive.

In the case of `CCCCOC(=O)[C@@H](C)Oc1ccc(Oc2ccc(C(F)(F)F)cn2)cc1`, the compound was called inactive. The same measure, in the same setting: next, `CCC(C)OC(=O)N1CCCCC1CCO` (stereo not given): “inactive”; `CCNc1nc(N)nc(Cl)n1`: “inactive”.

For the compound `CCSC(=O)N(CC(C)C)CC(C)C`, the compound was called inactive. As for `COC(=O)c1cccc(C)c1S(=O)(=O)NC(=O)Nc1nc(OCC(F)(F)F)nc(N(C)C)n1`, the AC50 is 20 µM (active). Still for that read-out and setting: with `COC(=O)CSc1cc(N=c2sc(=O)n3n2CCCC3)c(F)cc1Cl` the figure was 4.08 µM (active).

As to `CSC(=O)c1cccc2nnsc12`, the result was inactive. For the compound `CCOC(=O)NCCOc1ccc(Oc2ccccc2)cc1`, the result was inactive. For `CCOC(=O)COc1cc(-n2ncc(C(F)(F)F)c(C)c2=O)c(F)cc1Cl`, the AC50 was 5.32 µM (active). `COc1c(Cl)ccc(Cl)c1C(=O)O`: the outcome was inactive. As to `COC(=O)c1c(Cl)nn(C)c1S(=O)(=O)NC(=O)Nc1nc(OC)cc(OC)n1`, the AC50 was 6.72 µM (active).

On to `O=C(O)C1(C(=O)Nc2ccc(Cl)cc2Cl)CC1`, for which the compound was called inactive.

Take `C#CCOC(=O)[C@@H](C)Oc1ccc(Oc2ncc(Cl)cc2F)cc1`: the compound was classed as inactive.
